Experimental data from PubChem BioAssay (EPA / NIEHS).
Values joined by “and” are separate entries in the source; they are usually repeats but may differ in a detail not shown here. Equal entries are not always repeated. Records with an inconclusive call do not appear. Some structures have more than one record in an assay (separate samples or runs), and their calls can disagree. Active and inactive are the calls of the source. How the source made its calls: active means hit-call score of the fitted dose curve at least 0.9, where 1 is the maximum; inconclusive means response in the unintended direction; inactive means score below 0.9.

Target: Nuclear receptor subfamily 1 group I member 2 (Homo sapiens) (UniProt O75469)
Assay: NVS_NR_hPXR: NovaScreen (NVS) Nuclear Receptor Binding Assay for human Pregnane X Receptor (PXR) (AID 2283365);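 further: a drop in FRET signal versus DMSO baseline means the compound binds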
Summary of the method: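 Read-out: TR-FRET, human PXR, 2 h post-dosing, cell-free. Loss of signal vs DMSO taken as binding activity; 25 uM primary, concentration series secondary.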

Nuclear receptor subfamily 1 group I member 2 (Homo sapiens), sequence (O75469 whole entry, looked up): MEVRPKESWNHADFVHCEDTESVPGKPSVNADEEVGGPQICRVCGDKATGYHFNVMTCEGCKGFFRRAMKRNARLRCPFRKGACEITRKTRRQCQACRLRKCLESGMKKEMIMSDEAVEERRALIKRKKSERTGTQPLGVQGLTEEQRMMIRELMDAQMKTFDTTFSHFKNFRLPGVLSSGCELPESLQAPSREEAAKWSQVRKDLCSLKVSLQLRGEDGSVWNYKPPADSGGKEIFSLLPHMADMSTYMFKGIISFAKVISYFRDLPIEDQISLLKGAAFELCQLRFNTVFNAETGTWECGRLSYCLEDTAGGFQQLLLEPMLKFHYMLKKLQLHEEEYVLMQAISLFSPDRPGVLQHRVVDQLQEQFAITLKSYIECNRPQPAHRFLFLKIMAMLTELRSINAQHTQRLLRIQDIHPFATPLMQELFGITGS

Compound | outcome | AC50
C#C[C@]1(O)CC[C@H]2[C@@H]3CCC4=CC(=O)CC[C@@H]4[C@H]3CC[C@@]21CC | inactive | –
C[C@]12CC[C@@H]3c4ccc(O)cc4C[C@@H](CCCCCCCCCS(=O)CCCC(F)(F)C(F)(F)F)[C@H]3[C@@H]1CC[C@@H]2O (stereo partly specified) | inactive | –
S=C(S)NCCNC(=S)S.[Mn+2].[S-]C([S-])=NCCN=C([S-])[S-].[Zn+2] | – | 5.33 µM (active) and 1.52 µM (active)
N[C@@H](Cc1cc(I)c(Oc2ccc(O)c(I)c2)c(I)c1)C(=O)O | inactive | –
COCCO | – | 3.84 µM (active)

Target: rat Androgen Receptor (AR), Ar (gene 24208) (UniProt P15207)
Assay: NVS_NR_rAR: NovaScreen (NVS) Nuclear Receptor Binding Assay for rat Androgen Receptor (AR) (AID 2283366)
Summary of the method: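 Cell-free radioligand binding on extracts of prostate from testosterone-pretreated rats, read by filter-based scintillation counting 18 h after dosing. Loss of bound signal fitted positively versus DMSO; primary screen in duplicate at 25 uM, actives followed up in concentration series.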

rat Androgen Receptor (AR), Ar (gene 24208), sequence (P15207 whole entry, looked up): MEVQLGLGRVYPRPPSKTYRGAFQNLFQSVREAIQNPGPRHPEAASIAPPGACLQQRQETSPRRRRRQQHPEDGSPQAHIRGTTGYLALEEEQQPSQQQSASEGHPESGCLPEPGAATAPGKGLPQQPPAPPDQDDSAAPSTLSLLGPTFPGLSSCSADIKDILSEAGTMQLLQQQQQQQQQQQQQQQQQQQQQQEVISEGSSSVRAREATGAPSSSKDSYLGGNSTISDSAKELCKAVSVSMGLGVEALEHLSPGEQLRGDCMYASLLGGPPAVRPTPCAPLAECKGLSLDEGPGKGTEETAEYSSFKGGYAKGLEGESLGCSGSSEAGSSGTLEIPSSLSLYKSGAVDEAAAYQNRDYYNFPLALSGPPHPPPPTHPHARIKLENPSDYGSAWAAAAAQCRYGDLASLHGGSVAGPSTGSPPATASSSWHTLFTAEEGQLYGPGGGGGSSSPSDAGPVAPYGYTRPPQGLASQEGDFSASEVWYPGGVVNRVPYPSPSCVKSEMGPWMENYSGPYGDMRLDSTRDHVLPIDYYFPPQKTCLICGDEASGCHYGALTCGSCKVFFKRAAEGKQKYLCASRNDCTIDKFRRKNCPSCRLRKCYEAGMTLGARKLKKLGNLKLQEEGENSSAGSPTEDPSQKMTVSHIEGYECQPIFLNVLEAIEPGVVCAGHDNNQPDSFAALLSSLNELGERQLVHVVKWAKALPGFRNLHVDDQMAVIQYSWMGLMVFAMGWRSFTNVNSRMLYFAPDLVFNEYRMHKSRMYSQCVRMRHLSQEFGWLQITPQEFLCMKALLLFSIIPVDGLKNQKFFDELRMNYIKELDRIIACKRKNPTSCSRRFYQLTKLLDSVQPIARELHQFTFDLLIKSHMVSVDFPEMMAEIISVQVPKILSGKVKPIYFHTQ

Compound | outcome
C[C@]12CC[C@@H]3c4ccc(O)cc4C[C@@H](CCCCCCCCCS(=O)CCCC(F)(F)C(F)(F)F)[C@H]3[C@@H]1CC[C@@H]2O (stereo partly specified) | inactive
CCCCOCCOCCOCc1cc2c(cc1CCC)OCO2 | inactive
COC(=O)CSc1cc(N=c2sc(=O)n3n2CCCC3)c(F)cc1Cl | inactive

Target: guinea pig Sigma Receptor, Non-selective Binding, SIGMAR1 (gene 100135589) (UniProt Q60492)
Assay: NVS_OR_gSIGMA_NonSelective: NovaScreen (NVS) Nuclear Receptor Binding Assay for guinea pig Sigma Receptor, Non-selective Binding (AID 2283367)
Summary of the method: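 Guinea pig brain membranes, cell-free radioligand binding; read 1 h after dosing by filter-based scintillation counting. Loss of signal vs DMSO baseline taken as displacement. Primary screen single concentration 25 uM in duplicate; actives retested in concentration series.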

guinea pig Sigma Receptor, Non-selective Binding, SIGMAR1 (gene 100135589), sequence (Q60492 whole entry, looked up): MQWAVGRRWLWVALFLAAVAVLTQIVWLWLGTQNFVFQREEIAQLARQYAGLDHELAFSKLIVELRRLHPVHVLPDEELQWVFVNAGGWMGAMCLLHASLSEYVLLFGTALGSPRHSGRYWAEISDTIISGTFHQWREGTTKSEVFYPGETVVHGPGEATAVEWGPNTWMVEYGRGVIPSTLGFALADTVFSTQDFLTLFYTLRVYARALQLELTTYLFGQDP

Compound | outcome | AC50
S=C(S)NCCNC(=S)S.[Mn+2].[S-]C([S-])=NCCN=C([S-])[S-].[Zn+2] | inactive | –
CCCOC(=O)NCCCN(C)C | – | 11.3 µM (active)
S=C([S-])NCCNC(=S)[S-].[Mn+2] | inactive | –
CCC(C)OC(=O)N1CCCCC1CCO (stereo unspecified) | – | 31.1 µM (active)
C=CCOC(Cn1ccnc1)c1ccc(Cl)cc1Cl (stereo unspecified) | – | 4.62 µM (active)

Target: human Adenosine Transporter (Adot), SLC29A1 (gene 2030) (UniProt Q99808)
Assay: NVS_TR_hAdoT: NovaScreen (NVS) Transporter Assay for human Adenosine Transporter (Adot) (AID 2283368)
Description: NVS_TR_hAdoT is a biochemical, single-readout assay that uses extracted gene-proteins from U937 in a cell-free assay. Measurements were taken 1 hour after chemical dosing in a 96-well plate.NVS_TR_hAdoT is one of one assay component(s) measured or calculated from the NVS_TR_hAdoT assay. It is designed to make measurements of radioligand binding, a form of binding reporter, as detected with scintillation counting signals by Filter-based radiodetection technology.Data from the assay component NVS_TR_hAdoT was analyzed into 1 assay endpoint. This assay endpoint, NVS_TR_hAdoT, was analyzed in the positive analysis fitting direction relative to DMSO as the negative control and baseline of activity. Using a type of binding reporter, loss-of-signal activity can be used to understand changes in the binding as they relate to the gene SLC29A1. Furthermore, this assay endpoint can be referred to as a primary readout, because the performed assay has only produced 1 assay endpoint. To generalize the intended target to other relatable targets, this assay endpoint is annotated to the transporter intended target family, where the subfamily is nucleoside transporter.
Binding assays used specific radioligands (tritiated, iodinated) with non-radioactive competitive displacement ligands in agonist or antagonist protocols (as indicated) and various reference compounds and inhibitors to titrate specific binding to receptors and transporters. Most enzyme assays (CYPs, kinases, phosphatases, proteases, HDACs) used recombinant protein and specific substrates (fluorescence mostly, some colorimetric and radioactive) and inhibitors, followed by a biochemical separation of substrate and product. All assays for the biochemical HTS were initially run in duplicate at a single concentration (10 uM for CYP450 assays and 25 uM for all others). Assay-chemical combinations meeting a pre-defined threshold (e.g., 30% inhibition and other criteria defined below) were then run in singleton concentration-response format with maximum concentration of 20 uM for CYPs and 50 uM for all others. Each assay was run with positive and negative controls, and concurrent controls on every plate. The follow-up (secondary) screen tested active chemical-pairs in concentration series, as well as a few additional assays not tested in the primary screen, some selected negative inactives, and several cases re-run in the concentration series for confirmatory purposes.

human Adenosine Transporter (Adot), SLC29A1 (gene 2030), sequence (Q99808 whole entry, looked up): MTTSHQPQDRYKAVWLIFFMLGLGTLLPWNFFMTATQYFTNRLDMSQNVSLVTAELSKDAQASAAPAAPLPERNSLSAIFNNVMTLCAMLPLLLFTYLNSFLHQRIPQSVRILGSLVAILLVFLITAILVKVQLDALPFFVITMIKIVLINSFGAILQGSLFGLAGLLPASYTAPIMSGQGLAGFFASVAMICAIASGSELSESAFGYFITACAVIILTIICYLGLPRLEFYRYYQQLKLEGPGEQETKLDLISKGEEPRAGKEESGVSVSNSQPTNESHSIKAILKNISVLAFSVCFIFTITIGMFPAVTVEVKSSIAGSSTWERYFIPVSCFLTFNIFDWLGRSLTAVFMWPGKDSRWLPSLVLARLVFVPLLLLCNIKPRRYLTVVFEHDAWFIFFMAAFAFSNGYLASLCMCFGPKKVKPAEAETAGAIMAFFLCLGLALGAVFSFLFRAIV

Compound | outcome | AC50
OB(O)O | inactive | –
C[C@]12CC[C@@H]3c4ccc(O)cc4C[C@@H](CCCCCCCCCS(=O)CCCC(F)(F)C(F)(F)F)[C@H]3[C@@H]1CC[C@@H]2O (stereo partly specified) | – | 9.12 µM (active)
S=C(S)NCCNC(=S)S.[Mn+2].[S-]C([S-])=NCCN=C([S-])[S-].[Zn+2] | inactive | –
CCC(O)=C1C(=O)CC(C(=O)O)CC1=O (stereo unspecified) | inactive | –

Test system: guinea pig Dopamine Transporter (DAT), gene 100714898
Assay: NVS_TR_gDAT: NovaScreen (NVS) Transporter Assay for guinea pig Dopamine Transporter (DAT) (AID 2283369);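 further: active compounds lower bound radioligand signal relative to DMSO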
Summary of the method: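 Primary pass: duplicate wells at 25 uM, threshold e.g. 30% inhibition. Follow-up: singleton concentration-response, highest 50 uM. Radioligand binding on guinea pig striatal membranes, 2 h, filtration scintillation detection.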

Compound | AC50
CCOC(=O)NCCOc1ccc(Oc2ccccc2)cc1 | 8.75 µM (active)
CC(C)(C)[C@@H](O)[C@@H](Cc1ccc(Cl)cc1)n1cncn1 | 4.16 µM (active)
C=CCOC(Cn1ccnc1)c1ccc(Cl)cc1Cl (stereo unspecified) | 14.3 µM (active)

Target: Peroxisome proliferator-activated receptor gamma (Homo sapiens) (UniProt P37231)
Assay: NVS_NR_hPPARg: NovaScreen (NVS) Nuclear Receptor Binding Assay for human Peroxisome Proliferator-activated Receptor gamma (PPARg) (AID 2283370)
Summary of the method: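 Extracted receptor protein, cell-free; compound incubated 2 h then fluorescence polarization read. Baseline: DMSO. Actives from 25 uM duplicate screen re-run across concentrations.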

Peroxisome proliferator-activated receptor gamma (Homo sapiens), sequence (P37231 whole entry, looked up): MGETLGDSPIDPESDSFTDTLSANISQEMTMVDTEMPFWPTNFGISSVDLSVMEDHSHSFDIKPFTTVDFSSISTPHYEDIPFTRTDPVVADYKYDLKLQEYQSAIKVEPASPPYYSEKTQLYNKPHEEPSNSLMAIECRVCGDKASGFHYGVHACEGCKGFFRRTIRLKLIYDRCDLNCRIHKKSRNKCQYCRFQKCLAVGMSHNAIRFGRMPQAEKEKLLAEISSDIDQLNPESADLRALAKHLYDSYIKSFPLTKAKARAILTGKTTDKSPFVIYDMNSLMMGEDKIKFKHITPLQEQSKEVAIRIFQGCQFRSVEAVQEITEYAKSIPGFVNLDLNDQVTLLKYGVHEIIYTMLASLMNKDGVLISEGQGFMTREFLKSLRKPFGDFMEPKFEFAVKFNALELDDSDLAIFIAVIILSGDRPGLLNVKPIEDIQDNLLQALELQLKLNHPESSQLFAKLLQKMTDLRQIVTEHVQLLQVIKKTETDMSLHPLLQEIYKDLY

Compound | outcome | AC50
CCOC(=O)C(C)Oc1ccc(Oc2nc3ccc(Cl)cc3o2)cc1 (stereo unspecified) | inactive | –
C#C[C@]1(O)CC[C@H]2[C@@H]3CCC4=CC(=O)CC[C@@H]4[C@H]3CC[C@@]21CC | inactive | –
O=C(O)c1ccccc1 | inactive | –
CCOC(=O)[C@H](C)Oc1ccc(Oc2nc3ccc(Cl)cc3o2)cc1 | inactive | –
CC(C)CCCCCCc1ccc(O)cc1 | inactive | –
C[C@]12CC[C@@H]3c4ccc(O)cc4C[C@@H](CCCCCCCCCS(=O)CCCC(F)(F)C(F)(F)F)[C@H]3[C@@H]1CC[C@@H]2O (stereo partly specified) | inactive | –
COc1nc(C)nc(NC(=O)NS(=O)(=O)c2ccccc2OCCCl)n1 | inactive | –
CCCCOCCOCCOCc1cc2c(cc1CCC)OCO2 | inactive | –
S=C(S)NCCNC(=S)S.[Mn+2].[S-]C([S-])=NCCN=C([S-])[S-].[Zn+2] | inactive | –
C#CCOC(=O)[C@@H](C)Oc1ccc(Oc2ncc(Cl)cc2F)cc1 | inactive | –
N[C@@H](Cc1cc(I)c(Oc2ccc(O)c(I)c2)c(I)c1)C(=O)O | inactive | 32.3 µM (active)
O=C(O)C1(C(=O)Nc2ccc(Cl)cc2Cl)CC1 | – | 8.65 µM (active)
CCC(C)OC(=O)N1CCCCC1CCO (stereo unspecified) | inactive | –
C=CCOC(Cn1ccnc1)c1ccc(Cl)cc1Cl (stereo unspecified) | inactive | –
c1ccc(Nc2ccccc2)cc1 | inactive | –
